# From PubChem BioAssay
# Assay: probe aInhba binding on compound microarray – biochemical, small-molecule microarray, 635/667 nm fluorescence, primary screen (AID 1148);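 note: score merges 667nm spot fluorescence with signal-to-noise for antibody binding to printed compounds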
# Conditions: higher = more signal
row,SMILES,composite z-score
1,CCN1C(=O)[C@@H]2[C@H]3C(=CC[C@@H]2C1=O)C1(OCCCO1)[C@H]1O[C@H]1[C@H]3O,0.0513
2,CCOC(=O)[C@H](Cc1ccccc1)NC(=O)CCC1CC(OC(=O)NCCc2ccc(F)cc2)CC2(CCCC(COC(=O)NCCc3ccccc3OC)O2)O1 (stereo partly specified),-0.0897
3,CCOC(=O)NN=C1C[C@@H](O)[C@@H](O)[C@@H]2[C@@H]3C(=O)N(c4cccc(Oc5ccccc5)c4)C(=O)[C@@H]3CC[C@H]12,-0.129
4,CCCCC#C[C@@H]1C=C[C@H](Oc2ccc(C(=O)OC)cc2)[C@@H](COC(=O)OCC)O1,-0.128
5,CCCNC(=O)OC[C@H]1O[C@H](CCON=C(C)CCN2CCc3nc(CC)c(CC)cc3C2)C=C[C@@H]1Oc1ccc(OC)cc1,-0.0405
6,CCC1=NOC(CCC2CC(OC(=O)NCc3cccc4c3OCO4)CC3(CCCC(COC(=O)NCCc4ccccc4OC)O3)O2)C1 (stereo unspecified),-0.152
7,CO[C@@H]1COC(=O)CC=C[C@H](C)[C@H](OC)COC(=O)[C@H](C)NC(=O)CC=C[C@H]1C,-0.133
8,C#CCCCON=C1C[C@@H](O)[C@@H](O)[C@@H]2[C@@H]3C(=O)N(C(C)(C)C)C(=O)[C@@H]3CC[C@H]12,0.0228
9,CCOC(=O)[C@H](Cc1ccccc1)NC(=O)CCC1CC(OC(=O)NCc2ccc3c(c2)OCO3)CC2(CCCC(COC(=O)NCCC(C)C)O2)O1 (stereo partly specified),0.0471
10,COC(=O)CC=C[C@@H](C)[C@@H](C=NO[C@H](C)c1cn([C@H](CO)Cc2ccccc2)nn1)NS(=O)(=O)c1ccc(C)cc1,-0.0531
11,CCN1C(=O)[C@H]2[C@H]3[C@H](O)[C@H](O)CC(=O)[C@@H]3CC[C@H]2C1=O,-0.0719
12,CCO[C@H](c1cc(OC)cc([N+](=O)[O-])c1OC)[C@H](C)C=CCC(=O)OC,-0.183
13,COC(=O)[C@H](C)NC(=O)CCC1CC(OC(=O)NCCc2ccc(F)cc2)CC2(CCCC(COC(=O)NCc3cccc(C(F)(F)F)c3)O2)O1 (stereo partly specified),-0.242
14,CCOC(=O)[C@H](CC(C)C)NC(=O)CCC1CC(OC(=O)NCc2ccc3c(c2)OCO3)CC2(CCCC(COC(=O)NCc3cccc(C(F)(F)F)c3)O2)O1 (stereo partly specified),0.0184
15,COC(=O)[C@H](C)NC(=O)CCC1CC(OC(=O)NCc2ccc3c(c2)OCO3)CC2(CCCC(COC(=O)NCc3cccc(C(F)(F)F)c3)O2)O1 (stereo partly specified),0.0852
16,C[C@@H](c1ccccc1)N1C(=O)[C@H]2[C@H]3[C@H](O)[C@H](O)CC(=NO[C@@H]4O[C@H](CO)[C@@H](O)[C@H](O)[C@H]4O)[C@H]3CC[C@H]2C1=O,-0.142
17,CCc1cc2c(nc1CC)CCN(CCC(C)=NO[C@H](C)c1cn([C@H](CO)Cc3ccccc3)nn1)C2,0.173
18,O=C1C[C@@H](O)[C@@H](O)[C@@H]2[C@@H]3C(=O)N(Cc4ccccc4)C(=O)[C@@H]3CC[C@@H]12,0.0391

row,SMILES,composite z-score
1,COc1ccc(O[C@H]2C=C[C@@H](c3ccccc3)O[C@@H]2CON=CC[C@@H]2C=C[C@H](OC(C)=O)[C@@H](COC(C)=O)O2)cc1,-0.176
2,Cc1ccc(S(=O)(=O)n2c3ccccc3c3nnc(C(=O)c4ccccc4)nc32)cc1,0.0998
3,CCCNC(=O)OC[C@H]1O[C@H](CCON=C(C)CCC(=O)OC[C@H]2O[C@H](c3ccccc3)C=C[C@@H]2Oc2ccc(OC)cc2)C=C[C@@H]1Oc1ccc(OC)cc1,-0.125
4,COC(=O)CC=C[C@@H](C)[C@H](OCc1cccc(-c2ccccc2)c1)C1CCCCC1,-0.176
5,O=C(NN=C1C[C@@H](O)[C@@H](O)[C@@H]2[C@@H]3C(=O)N(Cc4ccccc4)C(=O)[C@@H]3CC[C@@H]12)OCc1ccccc1,-0.239
6,COc1ccc(COC(=O)NN=C2C[C@@H](O)[C@@H](O)[C@@H]3[C@@H]4C(=O)N(Cc5ccccc5)C(=O)[C@@H]4CC[C@H]23)cc1,-0.753
7,COc1ccc(O[C@H]2C=C[C@@H](c3ccccc3)O[C@@H]2CON=C(C)CCC(=O)OC[C@H]2O[C@H](c3ccccc3)C=C[C@@H]2Oc2ccc(OC)cc2)cc1,-0.0136
8,CCCNC(=O)OC[C@H]1O[C@H](CCON=Cc2ccc(C(=O)N3[C@H](c4ccc(C)cc4)[C@@H](C)CC[C@H]3C(=O)OC)cc2)C=C[C@@H]1Oc1ccc(OC)cc1,-0.105
9,CCOC(=O)CCN1C(=O)[C@H]2[C@H]3[C@H](O)[C@H](O)CC(=NNC(=O)OCc4ccccc4)[C@@H]3CC[C@H]2C1=O,-0.218
10,C[C@@H](c1ccccc1)N1C(=O)[C@H]2[C@H]3[C@H](O)[C@H](O)CC(=NOCc4ccccc4)[C@H]3CC[C@H]2C1=O,-0.183
11,COC(=O)CC=C[C@@H](C)[C@@H](C=NOC[C@@H](O)[C@H]1O[C@@H]2OC(C)(C)O[C@@H]2[C@H]1O)NS(=O)(=O)c1ccc(C)cc1,0.163
12,O=C(NN=C1C[C@@H](O)[C@@H](O)[C@@H]2[C@@H]3C(=O)N(C4CCCCC4)C(=O)[C@@H]3CC[C@H]12)OCc1ccccc1,-0.082
13,Cc1cc2c(nc1C)CCCCN2CC(C)ON=C[C@@H](C)[C@H](OCc1ccccc1)C(C)C (stereo partly specified),-0.26
14,CCOC(=O)[C@H](CC(C)C)NC(=O)CCC1CC(OC(=O)NCc2cccc3ccccc23)CC2(CCCC(COC(=O)NCCC(C)C)O2)O1 (stereo partly specified),-0.0736
15,CC(C)CON=C1C[C@@H](O)[C@@H](O)[C@@H]2[C@@H]3C(=O)N(C[C@@H]4CCCO4)C(=O)[C@@H]3CC[C@@H]12,-0.0987
16,C=CC[C@@H]1C=C[C@H](ON=C(C)CCC(=O)OC[C@H]2O[C@H](c3ccccc3)C=C[C@@H]2Oc2ccc(OC)cc2)[C@@H](CO)O1,-0.128
17,CO[C@@H]1COC(=O)CC=C[C@@H](C)[C@@H]2C=C[C@H](O)[C@@H](COC(=O)CC=C[C@H]1C)O2,-0.255
18,COC(=O)[C@H](C)NC(=O)CCC1CC(OC(=O)NCc2cccc3ccccc23)CC2(CCCC(COC(=O)NCC(c3ccccc3)c3ccccc3)O2)O1 (stereo partly specified),-0.11
